This note sets out measurements from the supplement of paper PMC6522484.

Experiment [1] deals with DLD1. The experiment can be described thus: cell viability (CellTiter-Glo) relative to plate median (fraction of plate median); higher = more viable cells. The settings on record: 5 µM; treatment time 24 h; reporter: 7TFP. The method, boiled down:
(§1)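 Colorectal cancer cells stably transduced with lentiviral TCF/Wnt firefly luciferase reporters were seeded in 384-well plates and dosed 24 h later with library compounds at a final 5 µM for 24 h. Firefly luciferase or CellTiterGlo luminescence was then read on a Tecan F500 from parallel plates. Signals were normalised per well to the plate median without log transformation, additively in webcellHTS2, and averaged over two independent replicates.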
For orientation: Cellular ATP, detected with luciferase, serves as a proxy for viable cell number.

A further experiment has as its system HCT116. Described as above. The settings on record: 5 µM; treatment time 24 h; reporter: TCF4/Wnt. The method, boiled down:
as §1

Experiment [2] relates to SW480. Described as above. The settings on record: 5 µM; treatment time 24 h; reporter: 7TFP. A digest of the protocol: as §1
Experiment [3] deals with DLD1. Put plainly: TCF/Wnt firefly luciferase reporter signal relative to plate median (fraction of plate median); higher = higher Wnt reporter signal. The settings on record: 5 µM; treatment time 24 h; reporter: 7TFP. A digest of the protocol:
as §1
(In a reporter assay the amount or activity of a reporter protein is the signal.)

The test system of experiment [4] is SW480. The experiment is described as above. To be noted: 5 µM; treatment time 24 h; reporter: 7TFP. A digest of the protocol: as §1

The structures appear in SMILES notation. ± gives the standard deviation of the averaged measurements.

For the compound `O=C1c2c(O)cccc2Cc2cccc(O)c21`, the results for the cell viability in the experiment with DLD1 [1], in the experiment on HCT116 and in the experiment with SW480 [2] were 0.945 ± 0.025, 1.02 ± 0.074 and 1.08 ± 0.05, respectively. For the same compound, the “TCF/Wnt firefly luciferase reporter signal” value in the experiment with DLD1 [3] is 0.988 ± 0.031; in the experiment with SW480 [4] it was 0.933 ± 0.017.

Turning to `CC[C@]12CCCN3CCc4c(n(c5ccccc45)[C@@](O)(C(=O)OC)C1)[C@@H]32`, the cell viability turned out to be 1.02 ± 0.047 in the experiment with DLD1 [1], 0.953 ± 0.096 in the experiment on HCT116 and 1.03 ± 0.014 in the experiment on SW480 [2]. Further, the “TCF/Wnt firefly luciferase reporter signal” value in the experiment on DLD1 [3] was 0.981 ± 0.11; in the experiment on SW480 [4], 0.971.

As for `CN1CCN(CCCN2c3ccccc3Sc3ccc(Cl)cc32)CC1`, the cell viability in the experiment with DLD1 [1] turned out to be 1.02 ± 0.13; in the experiment with HCT116, 0.941 ± 0.098; in the experiment on SW480 [2] it was 1.09 ± 0.064. Besides, the “TCF/Wnt firefly luciferase reporter signal” value in the experiment on DLD1 [3] was determined as 1.03 ± 0.054; in the experiment with SW480 [4], 0.929 ± 0.042.

`CN(C)CCOC(c1ccccc1)c1ccccc1`: the cell viability in the experiment on DLD1 [1] was found to be 1.04 ± 0.028; with HCT116, 1.06 ± 0.092; in the experiment on SW480 [2], 0.955 ± 0.013. Further, the “TCF/Wnt firefly luciferase reporter signal” value with DLD1 [3] came out at 1.2; in the experiment with SW480 [4], 1.19 ± 0.085.

As for `CC(C)=CCc1c2c(c(O)c3c(=O)c(O)c(-c4ccccc4)oc13)C=CC(C)(C)O2`, the cell viability in the experiment with DLD1 [1] turned out to be 1.03 ± 0.052; in the experiment with HCT116, 0.998 ± 0.088; in the experiment with SW480 [2] it was 1.025 ± 0.0071. Moreover, the entries for the “TCF/Wnt firefly luciferase reporter signal” value in the experiment on DLD1 [3] and in the experiment on SW480 [4] were 0.935 ± 0.0099 and 0.974 ± 0.011, respectively.

`C=C1C(=O)O[C@H]2[C@H]1CC/C(C)=C/CC[C@@]1(C)O[C@@H]21`: the cell viability in the experiment with DLD1 [1] stood at 0.84 ± 0.12; in the experiment with HCT116, 0.998 ± 0.017; with SW480 [2], 0.886 ± 0.044. The “TCF/Wnt firefly luciferase reporter signal” value is 0.825 ± 0.096 with DLD1 [3] and 0.836 ± 0.049 in the experiment on SW480 [4].

Turning to `O=C(Oc1ccccc1C(=O)O)c1ccccc1O`, the cell viability with DLD1 [1] came out at 1.02 ± 0.014; with HCT116 it was 0.961 ± 0.054; in the experiment with SW480 [2], 1.03 ± 0.014. Besides, the results for the “TCF/Wnt firefly luciferase reporter signal” value in the experiment on DLD1 [3] and in the experiment on SW480 [4] were 1.06 ± 0.14 and 1.02 ± 0.18, respectively.

On to `CC(=O)Oc1c(C)cccc1C(=O)O`, for which the cell viability with DLD1 [1] stood at 0.9705 ± 0.0064; in the experiment with HCT116 it was 0.966 ± 0.039; in the experiment with SW480 [2], 1.02 ± 0.063. Moreover, the “TCF/Wnt firefly luciferase reporter signal” value with DLD1 [3] turned out to be 0.884 ± 0.13; in the experiment on SW480 [4] it was 0.979 ± 0.087.

For `O=C1OC(c2ccc(O)cc2)(c2ccc(O)cc2)c2ccccc21`, the cell viability with DLD1 [1] is 1.01 ± 0.12; with HCT116, 1.03 ± 0.12; in the experiment with SW480 [2], 1.025 ± 0.0071. For the same compound, the “TCF/Wnt firefly luciferase reporter signal” value was found to be 0.981 ± 0.069 in the experiment on DLD1 [3] and 1.04 ± 0.057 in the experiment on SW480 [4].

In the case of `COc1ccc(-c2cc(=O)c3c(OC)c(OC)c(OC)cc3o2)cc1OC`, the figures for the cell viability in the experiment with DLD1 [1], in the experiment on HCT116 and in the experiment with SW480 [2] were 1.01 ± 0.022, 1.055 ± 0.0071 and 1.015 ± 0.0071, respectively. Besides, the “TCF/Wnt firefly luciferase reporter signal” value stood at 1.07 ± 0.13 in the experiment on DLD1 [3] and 1.15 ± 0.16 with SW480 [4].

In the case of `COc1ccc2c(c1)[C@@]1(C)CC[C@@H](O)C[C@@H]1CC2` [12-METHOXY-4,4-BISNOR-5alpha-8,11,13-PODOCARPATRIEN-3-OL], the figures for the cell viability with DLD1 [1], in the experiment with HCT116 and in the experiment on SW480 [2] were 1.02 ± 0.014, 1.1 ± 0.13 and 0.984 ± 0.037, respectively. Also, the “TCF/Wnt firefly luciferase reporter signal” value is 1.03 ± 0.11 with DLD1 [3] and 0.937 ± 0.021 in the experiment on SW480 [4].

With `Cc1c(Cl)cccc1Nc1ccccc1C(=O)O`, the figures for the cell viability in the experiment with DLD1 [1], with HCT116 and in the experiment on SW480 [2] were 0.981 ± 0.041, 1.04 ± 0.014 and 0.914 ± 0.039, respectively. In addition, the figures for the “TCF/Wnt firefly luciferase reporter signal” value with DLD1 [3] and in the experiment with SW480 [4] were 0.979 ± 0.12 and 0.862 ± 0.022, respectively.

With `C=CC(C1=CC(=O)C(OC)=CC1=O)c1ccc(O)cc1` (stereo not given), the cell viability in the experiment with DLD1 [1] was 1.01; in the experiment on HCT116 it was 1.1 ± 0.021; with SW480 [2] it was 1.02. In addition, the entries for the “TCF/Wnt firefly luciferase reporter signal” value in the experiment with DLD1 [3] and in the experiment on SW480 [4] were 0.879 ± 0.0028 and 0.877 ± 0.12, respectively.

Turning to `Cc1cc(C(C)(C)C)cc(C)c1CC1=NCCN1`, the cell viability was found to be 1.095 ± 0.0071 with DLD1 [1], 1.06 ± 0.035 with HCT116 and 1.07 ± 0.057 in the experiment with SW480 [2]. For the same compound, the entries for the “TCF/Wnt firefly luciferase reporter signal” value with DLD1 [3] and in the experiment on SW480 [4] were 0.9565 ± 0.0064 and 0.991 ± 0.098, respectively.

For the compound `Nc1c2c(nc3ccccc13)CCCC2O` (stereo not given), the cell viability in the experiment on DLD1 [1] was 1.01 ± 0.018; in the experiment with HCT116, 1.12 ± 0.028; with SW480 [2], 0.954 ± 0.021. Moreover, the “TCF/Wnt firefly luciferase reporter signal” value in the experiment with DLD1 [3] was found to be 0.932 ± 0.016; with SW480 [4], 0.931 ± 0.03.
